# Bst PK mod: pyruvate kinase (B. stearothermophilus) modulation. Potency, µM. AID 361. purified pyruvate kinase, luminescence ATP production; ribose 5-phosphate activator present at AC10. 51,000 compounds, 1.2% hits; in the data active means potency below about 11 µM; inconclusive means mostly about 12 µM to 25 µM;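 the screen sought inhibitors and activators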;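 further: scaled between full activation by ribose 5 phosphate and full inhibition by luteolin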
# GBA mod: human lysosomal glucosylceramidase modulation; P04062; purified enzyme, resorufin glucoside fluorescence (screen aimed at inhibitors), 20 min; Potency, µM; 48,000 compounds, 1.1% hits; in the data active means potency below about 15 µM; inconclusive means mostly about 16 µM to 33 µM;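 further: the screen sought inhibitors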
#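 Compounds titrated against 0.2 nM normal enzyme, 30 uM resorufin beta-D-glucopyranoside substrate, citrate/phosphate buffer with taurocholate and tween-20, pH 5.9. Reaction ran 20 min at room temperature; fluorescence (Ex 548/Em 600) gave AC50.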
# TSHR agonist: TSH receptor (human) agonism | Potency, µM (top dose mostly 57.1 µM), for inactives: at the top dose activation, usual class: activators | P16473 | 73,000 compounds, 0.48% hits | HEK293-CNG-TSHR cells (CNG channel as cAMP sensor), membrane potential dye, cAMP; active means well fitted activation curve with a large enough effect in the main read-out, with a control signal flat, not every such curve was filed as active; inconclusive means small, poorly fitted or top-dose-only effect, or a change in a side signal; inactive means no such curve, though single readings can be large or run the other way; % of control where 0% means no effect;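 further: the control signal comes from parental cells without the receptor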
# Target sequence (P16473 whole entry, looked up): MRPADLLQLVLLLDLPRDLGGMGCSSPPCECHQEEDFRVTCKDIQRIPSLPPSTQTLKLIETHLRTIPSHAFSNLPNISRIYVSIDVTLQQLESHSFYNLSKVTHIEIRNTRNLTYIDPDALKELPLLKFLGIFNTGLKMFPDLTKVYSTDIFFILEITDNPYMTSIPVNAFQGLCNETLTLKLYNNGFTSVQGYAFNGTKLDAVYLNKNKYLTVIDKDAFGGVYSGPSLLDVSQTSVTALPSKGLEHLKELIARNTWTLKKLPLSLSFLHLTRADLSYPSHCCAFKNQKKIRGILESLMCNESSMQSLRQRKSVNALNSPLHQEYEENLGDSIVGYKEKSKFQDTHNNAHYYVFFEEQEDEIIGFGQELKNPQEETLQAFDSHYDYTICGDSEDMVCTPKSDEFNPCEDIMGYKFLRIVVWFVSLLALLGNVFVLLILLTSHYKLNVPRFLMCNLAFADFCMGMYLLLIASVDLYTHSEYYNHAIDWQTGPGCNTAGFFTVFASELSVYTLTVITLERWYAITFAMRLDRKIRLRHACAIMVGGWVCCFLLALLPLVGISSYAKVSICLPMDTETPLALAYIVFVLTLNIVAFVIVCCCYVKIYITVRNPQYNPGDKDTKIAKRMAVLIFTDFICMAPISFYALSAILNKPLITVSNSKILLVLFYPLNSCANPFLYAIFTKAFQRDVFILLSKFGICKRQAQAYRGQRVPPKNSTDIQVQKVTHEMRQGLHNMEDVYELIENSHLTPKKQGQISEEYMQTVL
#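 HEK 293 cells stably expressing TSHR and a cAMP-gated CNG channel; parental CNG-only cells as counterscreen. Cells preloaded 60 min with membrane potential dye plus 100 uM RO 20-1724, then compound 30 min; fluorescence read at 590 nm.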
# USP2a inhib: USP2a (human) protease inhibition; Potency, µM (titrated, usually from 38.3 µM), for inactives: at the top dose activity change, negative = inhibition, usual class: inhibitors; O75604; USP2a enzymatic assay, qHTS inhibition; 60,000 compounds, 0.1% hits; AID 927; further: nearly all actives have a fitted effect of over 60% in size
#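 Coupled readout: USP2-cleaved Ub-PLA2 (20nM final) turns over NBD C6-HPC (20uM final), Ex 460nm/Em 535nm after 2.5 h, time-zero read flagging artifacts. Enzyme (20nM final, pH 8.0 Tris) given 30 min RT with compound first; NEM defines full inhibition.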
# UbGFP stabilizer: inhibits proteasome, raising ubiquitin-GFP reporter fluorescence. Ubiquitin-GFP reporter cells, proteasome inhibition, GFP fluorescence; response scale: untreated = 0%, 10 µM MG-132 = 100%. AID 526. Potency, µM (series often up to 45.9 µM), for inactives: at the highest dose activation (GFP accumulation), actives largely listed as activators. 67,000 tested, under 10 active; active means well fitted activation curve with a large enough effect, not every such curve was filed as active; inconclusive means small, poorly fitted or top-dose-only effect, or another doubt; inactive means no such curve, though single readings can be large or run the other way
#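 Proteasome blockade was scored as a rise in GFP-expressing U2OS cells carrying a ubiquitin(G76V)-GFP construct, imaged after 4 hr compound treatment at 37 °C across a 46 uM–2.9 nM series.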
# HEK293 cAMP cs: raises cAMP in parental HEK293 cells, TSHR agonist counter-screen; parental HEK293 CNG cAMP sensor, membrane potential fluorescence; 73,000 compounds, 2.5% hits; Potency, µM (titrated, usually from 57.1 µM), for inactives: at the highest dose activation, usual class: activators; further: % of control where 0% means no effect; nearly all actives have a fitted effect of over 55% in size
#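 Counterscreen for endogenous-receptor signalling: CNG-channel HEK 293 cells report cAMP rise by membrane depolarization. After 60 min dye equilibration with 100 uM RO 20-1724, compounds incubated 30 min before bottom-read fluorescence at 590 nm.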
# * hit, by the source's call; u = inconclusive; x = no result shown; [ ] = remark or other dose. Sampled rows, rich in hits. Any-hit rate of the full collection: about 4.1%. Unless noted, the call rests on the fitted dose curve; in most records, active means well fitted curve in the direction sought with a large enough effect; inconclusive means small, poorly fitted or top-dose-only effect, or another doubt; inactive means no such curve, though single readings can be large; an effect the other way counts as inactive or inconclusive. Potency means the concentration at half of the fitted maximal effect.
SMILES,Bst PK mod,GBA mod,TSHR agonist,USP2a inhib,UbGFP stabilizer,HEK293 cAMP cs
C[Si](C)(c1ccc(C(=O)O)cc1)c1ccc(C(=O)O)cc1,x,x,1%[11.4 µM],x,0%[9.17 µM],23%[11.4 µM]
COc1ccc(-c2cc(C(F)F)n3ncc(C(=O)NCC4CCCO4)c3n2)cc1 (centres undefined),x,x,u,20%,-1%,7.9µM*
CCOC(=O)CC(=O)CSc1nc2c(sc(=S)n2-c2ccccc2)c(=O)[nH]1,>57,>77,8%,u,x,8%
CCCC/C=C/C(NC(=O)Oc1cccc(C(F)(F)F)c1)c1ccccc1 (centres undefined),x,x,u,x,x,25µM*
CCc1nnc(NC(=O)c2ccc(S(=O)(=O)N3CCOCC3)cc2)s1,x,x,0%,x,9%,1%
CCn1c(SCc2nnc(-c3ccccc3)o2)nc2c1c(=O)n(C)c(=O)n2C,>57,>77,1%,-8%,-4%,13%
O=C(NC1CCCCC1)N(Cc1ccccc1)Cc1ccco1,x,x,u,4%,16%,16µM*
Cc1nc2ccccc2c2c1C(=O)N(C)C2=O,x,>77,-7%,25%,-5%,-4%
O=C(CSc1nc2sc3c(c2c(=O)n1Cc1ccco1)CCC3)N1CCc2ccccc21,>57,>77,20%,20%,12%,15%
CCNc1ncc2nc(-c3ccccc3)c(=O)n(Cc3cccs3)c2n1,x,x,u,130%,-1%,u
COc1ccc(-c2noc(Cc3ccc(Cl)cc3)n2)cc1OC,x,x,25µM*,x,0%,29%
Cc1cc(N2CCOCC2)nc(SCC(=O)c2ccccc2)n1,>57,>77,0%,12%,3%,16%
COc1cccc(OCCn2cc(C(=O)c3ccco3)c3ccccc32)c1,>57,>77,u,-17%,-5%,u
Cc1ccc(C(=O)Cn2c3c(sc2=N)CCCC3)cc1,x,x,u,x,5%,u
CCOC(=O)C1=C(c2ccccc2)NC(SCC(=O)Nc2ccc(C)cc2)=C(C#N)C1c1ccco1 (centres undefined),>57,12*,x,33%,6%,5%
CCC1CCCCN1CC(=O)Nc1cc(C)nn1-c1nc(C)cc(C)n1 (centres undefined),>57,>77,u,7%,4%,25µM*
CNC(=O)[C@H](C)[C@H]1C[C@]1(C)[C@H](NC(=O)OCc1ccccc1)c1ccccc1,x,x,u,x,x,6.3µM*
O=C1CC[C@H](NC(=O)c2ccccc2)C(=O)N1,x,x,-6%[11.4 µM],x,-6%[9.17 µM],4%[11.4 µM]
NCC1CCC(N)C(O[C@@H]2C(O)[C@H](O[C@H]3OC(CO)C(O)C(N)C3O)[C@@H](N)C[C@H]2N)O1 (some centres undefined),x,x,x,-13%,x,x
COc1ccc(NC(=O)c2ccco2)cc1NC(=O)c1cccc(OC(C)C)c1,>57,9.8*,u,169%,-1%,u
CS(=O)(=O)Nc1ccc(Nc2c3ccccc3nc3ccccc23)cc1,x,x,-7%[11.4 µM],x,-12%[9.17 µM],-9%[11.4 µM]
O=C(Nc1ccc2c(c1)nc1n2CCOC1)c1ccco1,u,u,-19%,0%,x,-1%
CCC(C)(C)NC(=O)C(c1ccc(C)o1)N(Cc1cccs1)C(=O)Cn1nnc2ccccc21 (centres undefined),>57,>77,u,14%,-4%,16µM*
COc1cccc(-c2ccc(-c3noc(-c4ccccc4F)n3)c(OC)n2)c1,>57,10*,23%,12%,-3%,16%
COc1ccccc1-c1cc(NCc2cccc(C)c2)ncn1,x,x,u,32%,-3%,20µM*
SMILES,Bst PK mod,GBA mod,TSHR agonist,USP2a inhib,UbGFP stabilizer,HEK293 cAMP cs
COc1cc2nc(N3CCN(C(=O)[C@@H]4COc5ccccc5O4)CC3)nc(N)c2cc1OC,x,x,-7%[25.6 µM],39%[17.1 µM],11%[20.5 µM],7%[25.6 µM]
CCc1nc(C)cn1S(=O)(=O)c1ccc(Cl)c(Cl)c1Cl,x,x,u,5%,10%,25µM*
OC[C@@H]1O[C@H](n2cnc3c(/C=C(\O)c4ccccc4)ncnc32)[C@H](O)[C@@H]1O,x,x,1%[11.4 µM],x,-2%[9.17 µM],-14%[11.4 µM]
O=C(COc1ccc(Cl)cc1)Nc1ccccc1N1CCOCC1,>57,>77,u,-2%,0%,16µM*
CN1/C(=C\C(=O)c2ccco2)C(C)(C)c2ccccc21,>57,>77,u,-6%,-3%,20µM*
Cn1c(=O)c2[nH]c(/N=N\N3CCN(CCO)CC3)nc2n(C)c1=O,x,x,14%[11.4 µM],x,-2%[9.17 µM],3%[11.4 µM]
Cc1ccc(S(=O)(=O)N2CCN(C(=O)N(C)C)CC2)cc1C,u,>77,x,-5%,-2%,23%
CCOC(=O)C1=C(C)NC(SCC(=O)Nc2cc(C)on2)=C(C#N)C1c1cccs1 (centres undefined),>57,1.9*,17%,22%,0%,23%
NC(=O)c1cc[n+](CC2=C(C(=O)O)N3C(=O)[C@@H](NC(=O)[C@H](c4ccccc4)S(=O)(=O)[O-])[C@@H]3SC2)cc1,x,x,5%[25.6 µM],-14%[17.1 µM],-4%[20.5 µM],4%[25.6 µM]
Cc1ccc2[nH]c(=O)c(C(c3nnnn3CC3CCCO3)N3CCc4ccccc4C3)cc2c1 (centres undefined),>57,>77,13%,x,1%,6%
Cc1nc2ccccc2c2c1C(=O)N(CCC1=CCCCC1)C2=O,>57,14*,u,23%,1%,u
Cc1ccc2c(c1)c1ncnc(N3CCN(c4ccccc4)CC3)c1n2C,x,>77,u,14%,x,25µM*
COc1ccc(OC)c(CCNC(=O)CS(=O)(=O)Cc2nc(-c3ccc(C)cc3)oc2C)c1,>57,x,u,11%,-1%,u
COc1cccc(-n2nnc3c(=O)n(Cc4ccccc4Cl)cnc32)c1,6.9*,>77,u,4%,11%,u
CN(Cc1ccco1)c1cc(-c2ccoc2)ncn1,x,x,4%,-3%,-6%,-1%
CCOC(=O)c1cc2c(ccn2C)n1Cc1ccccc1C,>57,>77,u,-10%,7%,25µM*
CCC12CCCN3CCC4(C(=C(C(=O)OC)C1)Nc1ccccc14)C32 (centres undefined),>57,>77,u,-3%,-3%,25µM*
O=C(O)/C=C\C(=O)Nc1ncn[nH]1,x,x,2%[11.4 µM],x,-3%[9.17 µM],3%[11.4 µM]
CN1CCC(CNC(=O)c2ccc(Cc3nc4ccccc4[nH]3)cc2)CC1,x,x,9%,x,x,-21%
CCOC(=O)CSc1nnc2n(Cc3ccccc3)c(=O)c3c4c(sc3n12)CCC4,5.1*,x,x,x,x,x
COc1cccc(-c2cc(C(=O)N3CCCc4ccccc43)no2)c1,x,>77,u,-16%,2%,16µM*
N#C[C@@H](Cc1ccc(O)c(O)c1)C(=O)N1CCc2ccccc21,x,x,-2%,0%,-6%,-15%
Cc1ccc(C(c2nnnn2CCc2ccccc2)N2CCSCC2)cc1 (centres undefined),>57,x,u,-19%,5%,20µM*
c1ccc(-c2nnc(-c3ccccn3)nn2)nc1,7.1*,>77,-4%,3%,-1%,-3%
